Our source for the outcome and AC50 values is PubChem BioAssay (EPA / NIEHS).

Calls of active or inactive are those of the source. How the source made its calls: active means hit-call score of the fitted dose curve at least 0.9, where 1 is the maximum; inactive means score below 0.9.

Common to all, as to conditions: mRNA level, 48 h; actives raise or lower the signal
Read-out in test [1]: Early growth response protein 1 (EGR1) transcription factor, EGR1 (gene 1958)
The test is described as follows: LTEA_HepaRG_EGR1: Life Technologies and Expression Analysis (LTEA) Assay for Early growth response protein 1 (EGR1) transcription factor using HepaRG (AID 2283490). Put shortly:
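Differentiated HepaRG cells in serum-free induction medium exposed 48 hours, duplicate, to 8 half-log concentrations up to 100 uM in 0.5% DMSO. EGR1 mRNA measured by TaqMan qRT-PCR, normalized to ACTB, GAPDH, POLR2A; bidirectional fit versus DMSO.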

Read-out in test [2]: Ezrin (EZR), EZR (gene 7430)
The test is described as follows: LTEA_HepaRG_EZR: Life Technologies and Expression Analysis (LTEA) Assay for Ezrin (EZR) using HepaRG (AID 2283491). Put shortly:
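EZR transcript levels came from Fluidigm qRT-PCR and were normalized to three housekeeping genes after 48 h chemical exposure of HepaRG cells. Dosing used an 8-point half-log series with a 100 uM top concentration in 0.5% DMSO, tested in duplicate; both directions were fitted versus vehicle.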

Read-out in test [3]: Cytochrome P450 3A7 (Homo sapiens) (UniProt P24462)
The test is described as follows: LTEA_HepaRG_CYP3A7: Life Technologies and Expression Analysis (LTEA) Assay for CYP3A7 using HepaRG (AID 2283492). Put shortly:
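CYP3A7 transcript levels were read by TaqMan qRT-PCR on Fluidigm arrays after 48 h chemical exposure of human HepaRG cells, with housekeeping-gene normalisation. Eight half-log concentrations up to 100 uM in 0.5% DMSO were tested in duplicate.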

Read-out in test [4]: CYP3A5 (gene 1577)
The test is described as follows: LTEA_HepaRG_CYP3A5: Life Technologies and Expression Analysis (LTEA) Assay for CYP3A5 using HepaRG (AID 2283493). The method in brief: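 mRNA induction or loss of CYP3A5 assessed in HepaRG after 48 h dosing, 100 uM top concentration, duplicate wells; TaqMan qRT-PCR with ACTB, GAPDH, POLR2A normalization; 0.5% DMSO as negative control.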

Read-out in test [5]: Cytochrome P450 4A22 (Homo sapiens) (UniProt Q5TCH4)
The test is described as follows: LTEA_HepaRG_CYP4A22: Life Technologies and Expression Analysis (LTEA) Assay for Cytochrome P450 4A22 (CYP4A22) using HepaRG (AID 2283495). Put shortly:
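HepaRG, 48 h post-plating -> serum-free induction medium; dosed 48 h, duplicate, 8 conc. (100 uM top, half-log), 0.5% DMSO. Readout: CYP4A22 mRNA by qRT-PCR, ACTB/GAPDH/POLR2A normalization; gain/loss fit relative to DMSO.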

Read-out in test [6]: Cytochrome P450 7A1 (Homo sapiens) (UniProt P22680)
The test is described as follows: LTEA_HepaRG_CYP7A1: Life Technologies and Expression Analysis (LTEA) Assay for Cytochrome P450 7A1 (CYP7A1) using HepaRG (AID 2283496). Put shortly: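 Gene expression endpoint in human HepaRG liver cells treated for 48 h with test chemicals (up to 100 uM, 0.5% DMSO). Values come from bidirectional concentration-response fitting versus DMSO.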

Read-out in test [7]: Glutathione S-Transferase (GSTA2), GSTA2 (gene 2939)
In words: LTEA_HepaRG_GSTA2: Life Technologies and Expression Analysis (LTEA) Assay for Glutathione S-Transferase (GSTA2) using HepaRG (AID 2283497). Put shortly:
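Differentiated human HepaRG cells were exposed in duplicate for 48 h in serum-free induction medium, 8 points from 100 uM top in half-log steps, 0.5% DMSO. GSTA2 mRNA was measured by TaqMan qRT-PCR, normalized to ACTB, GAPDH and POLR2A; bidirectional fit versus DMSO.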

Read-out in test [8]: Glutamate-cysteine ligase catalytic (GCLC), GCLC (gene 2729)
In words: LTEA_HepaRG_GCLC: Life Technologies and Expression Analysis (LTEA) Assay for Glutamate-cysteine ligase catalytic (GCLC) using HepaRG (AID 2283498). Put shortly:
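Differentiated HepaRG cells exposed 48 h in serum-free induction medium, eight-point half-log series topping at 100 uM in 0.5% DMSO, duplicates. GCLC mRNA by qRT-PCR normalized to ACTB, GAPDH and POLR2A, fitted bidirectionally versus DMSO.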

Read-out in test [9]: growth arrest and DNA damage 45 (GADD45G), GADD45G (gene 10912)
The test is described as follows: LTEA_HepaRG_GADD45G: Life Technologies and Expression Analysis (LTEA) Assay for growth arrest and DNA damage 45 (GADD45G) using HepaRG (AID 2283499). The method in brief:
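HepaRG, 48 h exposure, top 100 uM, half-log 8-point series, 0.5% DMSO vehicle, duplicates. Readout: GADD45G transcript by qRT-PCR (Fluidigm array), housekeeping-normalised (ACTB/GAPDH/POLR2A). Bidirectional curve fit vs DMSO baseline.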

Read-out in test [10]: Heat shock 70 kDa protein 1 (HSPA1A), gene 3303
In words: LTEA_HepaRG_HSPA1A: Life Technologies and Expression Analysis (LTEA) Assay for Heat shock 70 kDa protein 1 (HSPA1A) using HepaRG (AID 2283502). Put shortly: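 HSPA1A induction in human HepaRG liver cells is measured after 48 h of chemical treatment (100 uM maximum, 0.5% DMSO vehicle). Expression comes from qRT-PCR normalized to endogenous controls.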

Read-out in test [11]: Hypoxia-inducible factor 1-alpha (Homo sapiens) (UniProt Q16665)
The test is described as follows: LTEA_HepaRG_HIF1A: Life Technologies and Expression Analysis (LTEA) Assay for Hypoxia-inducible factor 1 (HIF1A) Trancription factor using HepaRG (AID 2283503). Put shortly:
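HepaRG, 48 h exposure, 8-pt half-log series from 100 uM, 0.5% DMSO vehicle, duplicates. Readout: HIF1A transcript by qRT-PCR (Fluidigm array), housekeeping-normalised. Bidirectional curve fit vs DMSO baseline.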

Read-out in test [12]: HGF (gene 3082)
The test is described as follows: LTEA_HepaRG_HGF: Life Technologies and Expression Analysis (LTEA) Assay for Hepatocyte Growth Facto (HGF) using HepaRG (AID 2283505). The method in brief:
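HepaRG, 48 h dosing, 8-pt half-log series from 100 uM in 0.5% DMSO, duplicates. Readout: TaqMan qRT-PCR of HGF mRNA, housekeeping-normalized; bidirectional curve fit vs DMSO baseline.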

Read-out in test [13]: Insulin Like Growth Factor 1 (IGF1), IGF1 (gene 3479)
The test is described as follows: LTEA_HepaRG_IGF1: Life Technologies and Expression Analysis (LTEA) Assay for Insulin Like Growth Factor 1 (IGF1) using HepaRG (AID 2283506). Put shortly: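 Using human HepaRG liver cells, IGF1 transcript induction or suppression is measured 48 h after dosing across eight concentrations capped at 100 uM. Values derive from bidirectional concentration-response fitting with DMSO as baseline.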

Read-out in test [14]: Intercellular Adhesion Molecule 1 (ICAM1), ICAM1 (gene 3383)
In words: LTEA_HepaRG_ICAM1: Life Technologies and Expression Analysis (LTEA) Assay for Intercellular Adhesion Molecule 1 (ICAM1) using HepaRG (AID 2283507). Put shortly:
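HepaRG, 48 h exposure, 8-pt half-log series from 100 uM, 0.5% DMSO vehicle, duplicates. Readout: TaqMan qRT-PCR mRNA, housekeeping-normalized (ACTB/GAPDH/POLR2A). Bidirectional curve fit vs DMSO baseline.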

Read-out in test [15]: Insulin-like growth factor-binding protein 1 (IGFBP1), IGFBP1 (gene 3484)
In words: LTEA_HepaRG_IGFBP1: Life Technologies and Expression Analysis (LTEA) Assay for Insulin-like growth factor-binding protein 1 (IGFBP1) using HepaRG (AID 2283508). Put shortly:
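qRT-PCR mRNA read-out (TaqMan, Fluidigm array), normalised to three housekeeping genes; HepaRG cells, 48 h exposure, 8-pt half-log series from 100 uM, 0.5% DMSO vehicle; bidirectional curve fit vs DMSO baseline.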

Read-out in test [16]: Interleukin 6 (IL6), IL6 (gene 3569)
The test is described as follows: LTEA_HepaRG_IL6: Life Technologies and Expression Analysis (LTEA) Assay for Interleukin 6 (IL6) using HepaRG (AID 2283509). The method in brief:
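HepaRG cells exposed in duplicate for 48 h to eight half-log concentrations, top 100 uM, in 0.5% DMSO serum-free induction medium. mRNA measured by qRT-PCR, normalized to ACTB, GAPDH and POLR2A. Bidirectional fit versus DMSO.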

Read-out in test [17]: 3-Hydroxy-3-Methylglutaryl-CoA Synthase 2 (HMGCS2), HMGCS2 (gene 3158)
In words: LTEA_HepaRG_HMGCS2: Life Technologies and Expression Analysis (LTEA) Assay for 3-Hydroxy-3-Methylglutaryl-CoA Synthase 2 (HMGCS2) using HepaRG (AID 2283504). Put shortly:
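qRT-PCR read-out of HMGCS2 transcript, normalised to three housekeeping genes, in HepaRG cells after 48 h chemical exposure. Eight-point curves from 100 uM, half-log dilutions, 0.5% DMSO vehicle; gain or loss fitted relative to DMSO baseline.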

Read-out in test [18]: Glutamate-cysteine ligase regulatory (GCLM), GCLM (gene 2730)
The test is described as follows: LTEA_HepaRG_GCLM: Life Technologies and Expression Analysis (LTEA) Assay for Glutamate-cysteine ligase regulatory (GCLM) using HepaRG (AID 2283500). Put shortly:
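Human liver HepaRG cultures receive test chemicals for 48 hours at up to 100 uM in 0.5% DMSO. GCLM expression is measured by qRT-PCR and analysed for increases or decreases against vehicle.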

Read-out in test [19]: Glutathione S-transferase M3 (GSTM3), GSTM3 (gene 2947)
In words: LTEA_HepaRG_GSTM3: Life Technologies and Expression Analysis (LTEA) Assay for Glutathione S-transferase M3 (GSTM3) using HepaRG (AID 2283501). Put shortly: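 qRT-PCR read-out of GSTM3 transcript, normalized to three housekeeping genes, from human HepaRG cells after 48 h chemical exposure. Eight-point half-log series, top 100 uM, 0.5% DMSO vehicle; gain or loss fitted relative to DMSO baseline.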

Hypoxia-inducible factor 1-alpha (Homo sapiens), sequence (Q16665 whole entry, looked up): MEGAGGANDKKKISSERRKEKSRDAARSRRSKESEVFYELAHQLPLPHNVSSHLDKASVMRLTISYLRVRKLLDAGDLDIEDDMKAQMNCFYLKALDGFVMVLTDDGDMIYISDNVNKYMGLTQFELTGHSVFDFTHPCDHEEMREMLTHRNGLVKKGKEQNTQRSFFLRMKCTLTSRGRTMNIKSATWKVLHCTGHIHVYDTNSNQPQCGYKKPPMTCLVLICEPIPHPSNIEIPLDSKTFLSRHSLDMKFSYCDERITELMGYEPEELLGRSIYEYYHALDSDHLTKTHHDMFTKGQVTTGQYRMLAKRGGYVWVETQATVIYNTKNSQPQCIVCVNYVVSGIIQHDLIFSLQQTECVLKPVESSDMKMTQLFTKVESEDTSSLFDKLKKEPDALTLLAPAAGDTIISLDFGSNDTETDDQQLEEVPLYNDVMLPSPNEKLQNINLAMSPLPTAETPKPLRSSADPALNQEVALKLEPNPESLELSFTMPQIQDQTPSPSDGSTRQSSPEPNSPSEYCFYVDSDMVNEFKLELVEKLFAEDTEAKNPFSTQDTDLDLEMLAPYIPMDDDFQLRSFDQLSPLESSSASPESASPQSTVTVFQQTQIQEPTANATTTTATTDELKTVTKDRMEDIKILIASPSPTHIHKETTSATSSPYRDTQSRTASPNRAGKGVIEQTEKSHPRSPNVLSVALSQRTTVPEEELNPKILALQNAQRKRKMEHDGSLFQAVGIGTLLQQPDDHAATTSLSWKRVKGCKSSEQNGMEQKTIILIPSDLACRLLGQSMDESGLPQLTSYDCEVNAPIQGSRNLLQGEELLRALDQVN
Cytochrome P450 3A7 (Homo sapiens), sequence (P24462 whole entry, looked up): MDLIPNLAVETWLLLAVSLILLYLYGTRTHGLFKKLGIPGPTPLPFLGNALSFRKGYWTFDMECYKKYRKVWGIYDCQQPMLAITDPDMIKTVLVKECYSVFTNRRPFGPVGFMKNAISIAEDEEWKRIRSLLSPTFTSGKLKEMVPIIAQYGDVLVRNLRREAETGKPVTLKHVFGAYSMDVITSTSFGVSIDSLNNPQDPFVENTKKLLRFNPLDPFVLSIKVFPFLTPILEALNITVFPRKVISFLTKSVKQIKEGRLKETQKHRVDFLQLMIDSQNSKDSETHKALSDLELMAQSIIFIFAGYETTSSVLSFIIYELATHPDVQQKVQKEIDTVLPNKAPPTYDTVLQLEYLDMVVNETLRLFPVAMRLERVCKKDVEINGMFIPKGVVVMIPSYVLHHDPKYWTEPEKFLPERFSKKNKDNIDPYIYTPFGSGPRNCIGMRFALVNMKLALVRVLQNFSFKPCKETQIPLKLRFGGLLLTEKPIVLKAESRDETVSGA

As to `NC(=Nc1ccccc1)Nc1ccccc1`, the result in test [1], in [2], in test [3], in [4], in test [5] and in [6] was inactive. Also, the call in [7], in [8], in [9], in [10], in test [11] and in [12] was inactive. The compound was classed as inactive in test [13], in [14] and in test [16]. Further, the AC50 (in general, the concentration at which the activity in the assay is half-maximal) in test [15] was 13.2 µM (active).
Take `CCCCOC(=O)CCCCC(=O)OCCCC`: the result in test [1], in [2], in [3], in [4], in [5] and in test [6] was inactive. Besides, the call in [7], in [8], in [9], in test [10], in test [11] and in test [17] was inactive. The compound was classed as inactive in [12], in [13], in [14], in test [15] and in [16].
As to `CN(C)C(=O)NC1(c2ccccc2)CCN(CCC[C@]2(c3ccc(Cl)c(Cl)c3)CCCN(C(=O)c3ccccc3)C2)CC1`, the concentration at half-maximal activity (AC50) in test [1] was 23.1 µM (active); in [2], 23.4 µM (active); in test [5], 23.7 µM (active); in [6] it was 22.2 µM (active); in test [7], 20.3 µM (active); in test [8], 21.9 µM (active). Moreover, the AC50 is 20.4 µM (active) in test [9]; 12.5 µM (active) in [18]; 20.5 µM (active) in test [10]; 22.5 µM (active) in test [12]; 20.1 µM (active) in test [14]; 18.2 µM (active) in [15]. In addition, in [16], the half-maximal activity concentration (AC50) is 22.7 µM (active). Besides, the result in [4], in [19] and in test [11] was inactive.
With `Cc1cn([C@H]2C=C[C@@H](CO)O2)c(=O)[nH]c1=O`, the result in [1], in [2], in test [3], in [4], in [5] and in test [6] was inactive. Also, the outcome in [7], in [8], in test [9], in [10], in test [12] and in [13] was inactive. Moreover, the compound was called inactive in test [14], in test [15] and in test [16].
